Reference: the supplement of paper PMC3545927
The list shows a part of the results. The hit rate among all sequences tested is not known here.

B1: HC896 (peptide)
chain: CATIETITLPAGNASASA
B2: HC1707 (peptide)
chain: CAMEFCSQHLAGNASASA
B3: HC3 (peptide)
chain: CAMEEVSQHLAGNASASA
B4: FS-3055 (peptide)
chain: CARRKRQIYGAGNASASA
B5: FS-2370 (peptide)
chain: CARRKRQVRRAGNASASA
B6: FS-3052 (peptide)
chain: CARRKRDLDGAGNASASA
B7: FS-3204 (peptide)
chain: CARRKRQVYGAGNASASA
B8: FS-2300 (peptide)
chain: CARRVRDKDGAGNASASA
B9: FS-1775 (peptide)
chain: CARRKKSQDGAGNASASA
B10: HC2516 (peptide)
chain: CASTGCSAHLAGNASASA
B11: FS-568 (peptide)
chain: CATNLRIKRDAGNASASA
B12: FS-525 (peptide)
chain: CAFNLRMKRDAGNASASA
B13: HC2430 (peptide)
chain: CAVREVPCHRAGNASASA
B14: FS-492 (peptide)
chain: CARPGRRGRPAGNASASA
B15: FS-452 (peptide)
chain: CAKPGRRGRAAGNASASA
B16: FS-3259 (peptide)
chain: CARPGRRVCAAGNASASA
B17: FS-1596 (peptide)
chain: CAKRWRRGRAAGNASASA
B18: HC1799 (peptide)
chain: CAPEMEECSQAGNASASA
B19: FS-2537 (peptide)
chain: CARYKRMVERAGNASASA
B20: FS-3177 (peptide)
chain: CARYKRKSDEAGNASASA
B21: FS-2137 (peptide)
chain: CARERRDAGRAGNASASA
B22: FS-2550 (peptide)
chain: CARERRRAAKAGNASASA
B23: FS-1979 (peptide)
chain: CARYKRKMTQAGNASASA
B24: FU3 (peptide)
chain: CARERREVVRAGNASASA
B25: FS-2010 (peptide)
chain: CARERRWDRGAGNASASA
B26: FS-2486 (peptide)
chain: CARERRDSGVAGNASASA
B27: FS-2223 (peptide)
chain: CARNVRFSDEAGNASASA
B28: FS-3135 (peptide)
chain: CARYKKAVFRAGNASASA

Molecular target: furin, P09958
Test: furin cleavage Z-score vs untreated control; higher = more cleavage, active = 3.5 or more, inactive = 1 or less, 8 variable residues between constant flanks
Procedure: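 Multiplexed peptide-cDNA fusion cleavage assay. 8-mer variable peptides flanked by constant Cys-Ala (N-term) and Ala-Gly-Asn-Ala-Ser-Ala-Ser-Ala (C-term) and conjugated to a cDNA oligonucleotide were bead-immobilised via the N-terminus. They were treated with purified furin at a 1:10 enzyme:substrate ratio in 50 mM HEPES pH 7.5, 1 mM CaCl2, 100 mM NaCl for 7.5, 15 or 30 min. Released cDNA was counted by next-generation sequencing, and log counts versus no-furin controls were lowess-adjusted and converted to robust Z-scores.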

Sequence of furin, P09958 (P09958 whole entry): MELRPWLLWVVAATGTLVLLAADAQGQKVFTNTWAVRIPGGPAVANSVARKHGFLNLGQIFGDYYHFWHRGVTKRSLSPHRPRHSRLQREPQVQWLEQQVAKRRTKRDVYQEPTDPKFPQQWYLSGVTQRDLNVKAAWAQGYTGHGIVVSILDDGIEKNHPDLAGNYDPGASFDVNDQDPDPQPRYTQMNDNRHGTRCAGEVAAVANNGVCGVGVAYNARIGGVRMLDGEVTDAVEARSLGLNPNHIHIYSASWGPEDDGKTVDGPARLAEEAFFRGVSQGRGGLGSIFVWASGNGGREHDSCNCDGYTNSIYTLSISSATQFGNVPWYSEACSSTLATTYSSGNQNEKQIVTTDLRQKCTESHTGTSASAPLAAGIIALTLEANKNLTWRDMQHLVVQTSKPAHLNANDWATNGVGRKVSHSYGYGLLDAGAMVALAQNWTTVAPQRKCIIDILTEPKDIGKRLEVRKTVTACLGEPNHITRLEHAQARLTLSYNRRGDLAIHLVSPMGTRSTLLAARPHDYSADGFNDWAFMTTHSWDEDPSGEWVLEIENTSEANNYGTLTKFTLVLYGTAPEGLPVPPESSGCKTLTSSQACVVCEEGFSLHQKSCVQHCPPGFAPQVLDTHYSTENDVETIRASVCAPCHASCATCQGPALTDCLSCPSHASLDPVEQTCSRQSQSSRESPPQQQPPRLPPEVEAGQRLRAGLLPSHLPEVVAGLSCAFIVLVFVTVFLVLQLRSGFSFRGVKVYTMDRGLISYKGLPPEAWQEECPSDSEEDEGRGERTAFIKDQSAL

Sequence | furin cleavage Z-score (7.5 min) | furin cleavage Z-score (15 min) | furin cleavage Z-score (30 min)
B1 | -1.51 (inactive) | 0.877 (inactive) | -0.833 (inactive)
B2 | 0.147 (inactive) | 0.288 (inactive) | -0.0248 (inactive)
B3 | 0.556 (inactive) | 1.13 | 2.1
B4 | 2.2 | 5.1 (active) | 6.81 (active)
B5 | 6.85 (active) | 8.4 (active) | 6.39 (active)
B6 | 11.5 (active) | 11.4 (active) | 8.25 (active)
B7 | 6.12 (active) | 7.43 (active) | 7.08 (active)
B8 | 0.77 (inactive) | 1.62 | 2.04
B9 | 0.168 (inactive) | -0.316 (inactive) | 0.531 (inactive)
B10 | -1.2 (inactive) | 0.402 (inactive) | -0.12 (inactive)
B11 | 14.5 (active) | 15.3 (active) | 10.7 (active)
B12 | 14.3 (active) | 12.3 (active) | 10.8 (active)
B13 | -1.53 (inactive) | -1.03 (inactive) | -0.128 (inactive)
B14 | -0.496 (inactive) | -1.23 (inactive) | -0.0754 (inactive)
B15 | 6.38 (active) | 5.76 (active) | 4.89 (active)
B16 | -0.847 (inactive) | -1.4 (inactive) | -1.34 (inactive)
B17 | 6.85 (active) | 6.38 (active) | 4.94 (active)
B18 | 0.387 (inactive) | 0.44 (inactive) | 0.854 (inactive)
B19 | 7.23 (active) | 7.48 (active) | 6.63 (active)
B20 | 5.32 (active) | 5.6 (active) | 5.8 (active)
B21 | 9.55 (active) | 10.7 (active) | 9.14 (active)
B22 | 0.778 (inactive) | 0.314 (inactive) | 1.46
B23 | -0.853 (inactive) | -0.612 (inactive) | -0.101 (inactive)
B24 | 10.2 (active) | 11.3 (active) | 10.9 (active)
B25 | -1.3 (inactive) | -0.408 (inactive) | 1.72
B26 | -0.528 (inactive) | -0.224 (inactive) | 0.24 (inactive)
B27 | 0.545 (inactive) | -0.141 (inactive) | -1.68 (inactive)
B28 | 2 | 0.2 (inactive) | 2.99
